A number with no mark means an inactive call. The call rests on the fitted dose curve; in most records, active means well fitted curve in the direction sought with a large enough effect; inactive means no such curve, though single readings can be large or run the other way.
target: ATP-dependent 6-phosphofructokinase (Geobacillus stearothermophilus) (UniProt P00512); assay: Confirmatory Assay to Find Inhibitors of T. brucei phosphofructokinase: Counter Screen against Bacillus PFK; details: B. stearothermophilus PFK, ADP-Glo luminescence, 45 min; series mostly up to 57.5 µM; inhibition: at the top concentration
Excerpt: Various species of the protozoan family Trypanosomatidae are responsible for a range of serious human diseases in tropical and subtropical areas of the world. […] Many of the disorders caused by trypanosomatids are fatal if left untreated, but most currently used drugs are inefficient and toxic. […] Oxidative metabolism involving the mitochondrial tricarboxylic acid cycle and oxidative phosphorylation are repressed in these parasites, and recent RNA interference (RNAi) experiments have shown that even partial depletion of certain individual glycolytic enzymes can lead to the death of cultured parasites. One such glycolytic enzyme, phosphofructokinase (PFK), catalyzes the formation of fructose-1,6-bisphosphate (F1,6BP) and ADP from fructose-6-phosphate (F6P) and ATP, and in many metabolic circumstances makes an important contribution to the control of flux through the glycolytic pathway. As a specific glycolytic target, PFK is particularly attractive as it catalyzes the first irreversible step in glycolysis, and structural and kinetic studies have shown very substantial and essential differences from corresponding host enzymes, allowing for the discovery of parasite-selective inhibitors. A luminescent biochemical assay was performed that used luciferase-based nucleotide detection (ADP-Glo, Promega) to examine the effect of identified actives against a bacterial isoform of PFK, namely Bacillus stearothermophilus, for target specificity. The assay is identical in concept to the T. brucei PFK qHTS assay, but instead uses the B. stearothermophilus isoform of PFK (Sigma, St. Louis, MO) and ATP/F6P at bacterial isoform-specific Km concentrations. NIH Chemical Genomics Center [NCGC] NIH Molecular Libraries Probe Centers Network [MLPCN] MLPCN Grant: MH092153-01 Assay Submitter (PI): Malcom Walkinshaw, University of Edinburgh
Substrate buffer was dispensed into white, solid 1536-well plates at 3 uL/well in 0.1M triethanolamine (TEA) buffer, pH 8.0, containing final concentrations of 5 mM MgCl2, 0.01% Tween20, 0.6 mM fructose-6-phosphate (F6P) and 0.1 mM ATP. Then, 23 nl of compounds or DMSO were delivered to each well using a pin tool. One uL of B. stearothermophilus PFK (0.1 M TEA, 0.01% Tween20, 0.1% bovine serum albumin (BSA) and 10 nM PFK, final concentrations) was then dispensed, and plates were incubated at room temperature for 45 min. The luminescent detection reagent, ADP-Glo (Promega), was then added in two steps: the first reagent, ADP-Glo (which converts remaining uncatalyzed ATP), was added at 2.5 uL/well and incubated for ten minutes at room temperature, and the second component, Kinase Detection reagent (which converts ADP to ATP as a substrate for luciferase-based luminescence), was added immediately after at 5uL/well, followed by one final ten minute room temperature incubation. The plates were measured on a ViewLux plate reader for luminescent signal using a clear filter with a one second exposure. The %Activity was determined from the corrected luminescence values. 1x (1.25nM) and 0x PFK enzyme controls (untreated) were included to normalize %Activity of identified inhibitors; 0x enzyme values corresponded to 100%Activity (full inhibition), while 1x PFK enzyme values were used to normalize 0% Activity (no inhibition).

Question: `Cc1cc(NS(=O)(=O)c2ccc(NS(=O)(=O)Cc3ccc(Cl)c(Cl)c3)cc2)no1` was tested. Which “inhibition” value did it give?
Answer: 10.1%

Question: How did the “inhibition” value turn out when `Cc1cc(NC(=O)c2csc(NC(=O)Cc3ccc(Cl)c(Cl)c3)n2)no1` was run?
Answer: 10.4%

Question: For `Cc1cc(NS(=O)(=O)c2cccc(NC(=O)Cc3ccc(Cl)c(Cl)c3)c2)no1`, which “inhibition” value is on record?
Answer: 6.88%

Question: How did the “inhibition” value turn out when `O=C(Cc1ccc(Cl)c(Cl)c1)Nc1ccc(S(=O)(=O)Nc2cccc(O)c2)cc1` was run?
Answer: 5.79%

Question: With `Cc1cc(NS(=O)(=O)c2ccc(N(C)C(=O)Cc3ccc(Cl)c(Cl)c3)cc2)no1` as the compound, how does the “inhibition” value read?
Answer: 2.87%

Question: Which “inhibition” value does the source give for `Cc1cc(NS(=O)(=O)c2ccc(NC(=O)Cc3ccc(Cl)c(C(F)(F)F)c3)cc2)no1` here?
Answer: 6.45%

Question: With `Cc1cc(NS(=O)(=O)C2CCN(C(=O)Cc3ccc(Cl)c(Cl)c3)CC2)no1` as the compound, how does the “inhibition” value read?
Answer: 5.05%

Question: How did the “inhibition” value turn out when `CN(C)c1cccc(NS(=O)(=O)c2ccc(NC(=O)Cc3ccc(Cl)c(Cl)c3)cc2)c1` was run?
Answer: 10%

Question: How did the “inhibition” value turn out when `COc1ccc(CC(=O)Nc2ccc(S(=O)(=O)Nc3cc(C)on3)cc2)cc1C` was run?
Answer: 5.25%

Question: How did the “inhibition” value turn out when `O=C(Cc1ccc(Cl)c(Cl)c1)Nc1ccc(S(=O)(=O)Nc2ccc(C(=O)O)cc2)cc1` was run?
Answer: 3.89%

Question: `Cc1cc(NS(=O)(=O)c2ccc(NCCc3ccc(Cl)c(Cl)c3)cc2)no1` was tested. Which “inhibition” value did it give?
Answer: 6.15%

Question: For `Cc1cc(NC(=O)c2ccc(NC(=O)Cc3ccc(Cl)c(Cl)c3)cc2)no1`, which “inhibition” value is on record?
Answer: 9.14%

Question: How did the “inhibition” value turn out when `Cc1cc(NS(=O)(=O)c2ccc(NC(=O)Cc3ccc(Cl)c(Cl)c3)cc2)on1` was run?
Answer: 11.4%

Question: With `Cc1cc(NS(=O)(=O)c2ccc(NC(=O)Cc3ccc(Cl)c(F)c3)cc2)no1` as the compound, how does the “inhibition” value read?
Answer: 7.83%

Question: Which “inhibition” value does the source give for `Cc1cc(NS(=O)(=O)c2ccc(NC(=O)Cc3ccc(Cl)c(Cl)c3)cc2)n(C)n1` here?
Answer: 9.44%

Question: How did the “inhibition” value turn out when `Cc1cc(NS(=O)(=O)c2ccc(NC(=O)CCc3ccc(Cl)c(Cl)c3)cc2)no1` was run?
Answer: 7.06%

Question: `Cc1cc(NS(=O)(=O)c2ccc(C(=O)NCc3ccc(Cl)c(Cl)c3)cc2)no1` was tested. Which “inhibition” value did it give?
Answer: 12.6%

Question: With `O=C(Cc1ccc(Cl)c(Cl)c1)Nc1ccc(S(=O)(=O)Nc2ccon2)cc1` as the compound, how does the “inhibition” value read?
Answer: 7.77%

Question: Which “inhibition” value does the source give for `O=C(Cc1ccc(Cl)c(Cl)c1)Nc1ccc(S(=O)(=O)Nc2cncnc2)cc1` here?
Answer: 8.9%

Question: For `Cc1cc(NS(=O)(=O)c2ccc(NC(=O)C(C)(C)c3ccc(Cl)c(Cl)c3)cc2)no1`, which “inhibition” value is on record?
Answer: 8.27%

Question: `Cc1cc(NS(=O)(=O)c2ccc(NC(=O)Cc3ccc4ccccc4c3)cc2)no1` was tested. Which “inhibition” value did it give?
Answer: 5.31%

Question: With `Cc1cc(N[S+](=O)([O-])c2ccc3cc(NC(=O)Cc4ccc(Cl)c(Cl)c4)ccc3c2)no1` as the compound, how does the “inhibition” value read?
Answer: 1.3%

Question: Which “inhibition” value does the source give for `O=C(Cc1ccc(Cl)c(Cl)c1)Nc1ccc(S(=O)(=O)Nc2ccccc2)cc1` here?
Answer: 9.48%

Question: How did the “inhibition” value turn out when `O=C(Cc1ccc(Cl)c(Cl)c1)Nc1ccc(S(=O)(=O)O)cc1` was run?
Answer: 13.4%

Question: Which “inhibition” value does the source give for `Cc1cc(N(C)S(=O)(=O)c2ccc(NC(=O)Cc3ccc(Cl)c(Cl)c3)cc2)no1` here?
Answer: 7.13%

Question: For `O=C(Cc1ccc(Cl)c(Cl)c1)Nc1ccc(S(=O)(=O)Nc2ccn[nH]2)cc1`, which “inhibition” value is on record?
Answer: 12.7%

Question: For `Cc1cc(NS(=O)(=O)c2ccc(NC(=O)Cc3ccc(C)c(C)c3)cc2)no1`, which “inhibition” value is on record?
Answer: 1.26%

Question: With `Cc1cc(N[S+](=O)([O-])c2ccc(NC(=O)Cc3ccc(Cl)nc3)cc2)no1` as the compound, how does the “inhibition” value read?
Answer: 7.09%

Question: `Cc1cc(NS(=O)(=O)c2ccc(NC(=O)Cc3ccc(C)c(F)c3)cc2)no1` was tested. Which “inhibition” value did it give?
Answer: 7.42%

Question: Which “inhibition” value does the source give for `Cc1cc(NS(=O)(=O)c2ccc(NC(=O)Cc3ccccc3)cc2)no1` here?
Answer: 1.27%

Question: `Cc1cc(NS(=O)(=O)c2ccc(NC(=O)Cc3cccc(Cl)c3)cc2)no1` was tested. Which “inhibition” value did it give?
Answer: 5.01%

Question: How did the “inhibition” value turn out when `Cc1cc(NS(=O)(=O)Cc2ccc(NC(=O)Cc3ccc(Cl)c(Cl)c3)cc2)no1` was run?
Answer: 12.5%

Question: How did the “inhibition” value turn out when `Cc1cc(NS(=O)(=O)c2ccc(NC(=O)Cc3ccc(Cl)cc3)cc2)no1` was run?
Answer: 7.74%

Question: How did the “inhibition” value turn out when `Cc1cc(NS(=O)(=O)CCNC(=O)Cc2ccc(Cl)c(Cl)c2)no1` was run?
Answer: 6.94%

Question: Which “inhibition” value does the source give for `COc1ccc(CC(=O)Nc2ccc(S(=O)(=O)Nc3cc(C)on3)cc2)cc1OC` here?
Answer: 8.18%

Question: Which “inhibition” value does the source give for `Cc1cc(NS(=O)(=O)c2ccc(NC(=O)c3ccc(Cl)c(Cl)c3)cc2)no1` here?
Answer: 4.5%

Question: Which “inhibition” value does the source give for `Cc1cc(NS(=O)(=O)c2ccc(NC(=O)Cc3ccc(Cl)c(Cl)c3)cc2)no1` here?
Answer: -2.25%

Question: Which “inhibition” value does the source give for `Cc1cc(NS(=O)(=O)c2ccc(NC(=O)Cc3ccc(Cl)cc3Cl)cc2)no1` here?
Answer: 7.84%

Question: `O=C(Cc1ccc(Cl)c(Cl)c1)Nc1ccc(S(=O)(=O)Nc2cccc(C(=O)O)c2)cc1` was tested. Which “inhibition” value did it give?
Answer: 11.7%

Question: How did the “inhibition” value turn out when `CCOC(=O)c1cccc(NS(=O)(=O)c2ccc(NC(=O)Cc3ccc(Cl)c(Cl)c3)cc2)c1` was run?
Answer: 11.7%
